The sample as a whole holds a higher share of hits than the screen did.
Pf Dd2 growth: inhibitors of Plasmodium falciparum Dd2 growth; P. falciparum Dd2 growth, SYBR Green, 72 h; Potency, µM (highest dose often 28.9 µM), for the others: top-dose activity, negative = inhibition, actives largely listed as inhibitors; 120,000 compounds, 4.3% hits; AID 1347417; active = well fitted inhibition curve with a large enough effect;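 note: plate controls were DMSO vehicle for no effect and reference drug for full effect; nearly all actives have a fitted effect of over 65% in size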
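Readout: SYBR Green fluorescence, 485 nm excitation, 535 nm emission, after ~16 h lysis at 37C. Before that, Dd2-infected red cells (2.5% hematocrit) grew 72 h with compound, 29 uM top final concentration.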
Numbers without * were called inactive; i = inactive; [ ] = remark or other dose. Potency is the fitted concentration of half-maximal effect.

SMILES	Pf Dd2 growth
CC1CCC2(CC1)OCC(C(=O)NCc1ccccc1)N2C(=O)c1ccc(Cl)c(Cl)c1 (stereo not drawn)	8.9µM*
Cc1noc(C)c1CCC(=O)NC1CCCc2c1[nH]c1ccc(F)cc21 (stereo not drawn)	11µM*
COc1ccc(NC(=O)O[C@@H]2C=C[C@H](c3c(C)nn(-c4ccccc4C)c3C)C2)cc1	i
COc1ccccc1N1CCN([C@H]2[C@@H]3OC[C@@H](O3)[C@@H](NCc3ccc(N(C)C)cc3)[C@@H]2O)CC1	-3%
Oc1ccc(-c2nc(C3CC3)nc3c2CCN(Cc2ccc(OC(F)(F)F)cc2)CC3)cc1	-2%
CCCCC(=O)Nc1ccc(C)cc1NC(=O)COc1cccnc1	-7%
Cc1cnc(CC2CCN(C(=O)NC(C)C)CC2)n1Cc1ccc(F)cc1	i
CCC(=O)N1c2ccccc2CC1C(=O)NCCCN1CCN(c2ccc(OC)cc2)CC1 (stereo not drawn)	7%
COc1ccc(CC(=O)N2CCc3cc(OC)c(OC)cc3C2COc2ccc(F)cc2)cc1OC (stereo not drawn)	11µM*
CCCc1nnc(NC(=O)CSc2nnc3c4ccccc4n(CC)c3n2)s1	-22%
CCS(=O)(=O)Nc1ccc(C(=O)NCc2cc3n(n2)CCNC3)cc1	0%
CC1CCCCN1Cc1c(O)ccc2c(=O)c(-c3ccc(Cl)cc3)coc12 (stereo not drawn)	2.2µM*
COc1ccc(-n2nc(C3CCN(C(C)=O)CC3)[nH]c2=O)cc1	-4%[44.1 µM]
COc1cc(C)c2c(c1C)C[C@H]([C@H](C)C(=O)O)CC2	-13%[44.1 µM]
CCC(CC)NC(=O)C1CCCN(Cc2ccncc2)CCC(=O)NCC1 (stereo not drawn)	-23%
CCCNC(=O)CC(c1ccccc1OC)c1c[nH]c2c(CC)cccc12 (stereo not drawn)	i
O[C@@H]1CC(CNCc2cccnc2)(COc2ccc(C(F)(F)F)cn2)C[C@@H]1O (stereo partly drawn)	-2%
Cc1cccc(N(C)c2ccc3cc(S(=O)(=O)N4CCCC4)ccc3n2)c1	2%
C#CCN(C)C(=O)C[C@@H]1c2nc(NC(=O)COC)sc2C[C@@H]2[C@](C)(CO)[C@H](O)CC[C@]21C	1%
CC(NC(=O)Cn1c(-c2cccs2)cc2cc(F)ccc21)c1ccccc1 (stereo not drawn)	1.1µM*
CCN1C(=O)C2(CCN(S(=O)(=O)c3ccc(Cl)cc3C)CC2)c2ccccc21	1µM*
CC[C@@]1(O)CCN(C(=O)c2sc(C)cc2OC)C[C@H]1O	-1%
CCCN(Cc1nccn1C)C(=O)c1cccc(C2CCNC2)c1 (stereo not drawn)	15%
O=C(NCc1ccccc1)c1ccccc1OC1CN(Cc2ccc(F)c(F)c2)C1	-3%
O=C(Nc1ccc(Cl)cc1Cl)c1ccc2cncn2c1	i
SMILES	Pf Dd2 growth
COc1ccc(S(=O)(=O)c2c(O)c3ccc(C(=O)NCc4ccc(F)cc4)cc3[nH]c2=O)cc1	-17%
Cc1cc(NC(=O)c2cc(Cl)ccc2Cl)ccc1-c1cc2ccccc2oc1=O	11µM*
CCOC(=O)C1=C(C)N=C2SC=C(CC(=O)Nc3ccc(OC)cc3)N2C1c1cccc(OC)c1 (stereo not drawn)	-11%
CC(C)(C)CC(=O)N1CCN(c2nc(-c3ccccc3)nc3c2CCC3)CC1	-10%
CN1C[C@H](NCc2nccs2)CCC[C@@H](C(=O)NC2CCOCC2)CC1=O	16%[44.1 µM]
Cc1ccccc1Nc1nnc(-c2ccc(C)c(S(=O)(=O)NCC3CCCO3)c2)c2ccccc12 (stereo not drawn)	5.6µM*
CC(C)NC(=O)CC[C@@H]1CNC(=O)[C@@H]2C[C@H](NCc3ccc(N(C)C)cc3)CN12	18%[44.1 µM]
CC1Oc2ccc(NC(=O)COc3ccccc3)cc2CN(Cc2ccccc2Cl)C1=O (stereo not drawn)	i
COCc1nc(C2CC(NC(=O)CN3C(=O)CN(C)C3=O)C2)cc(=O)[nH]1 (stereo not drawn)	-12%
Cc1nn2cc(CCNCC3(O)CNCCOC3)nc2s1 (stereo not drawn)	-3%
O=C(Cn1c(=O)n(Cc2ccc(C(=O)NCc3ccccc3Cl)cc2)c(=O)c2ccccc21)Nc1ccc(F)cc1	-26%
Oc1ccc(-c2nc(C3CC3)nc3c2CCN(Cc2ccccc2)CC3)cc1	-8%
COc1ccc(C2(C(=O)N3CCCC(c4nc(-c5ccccc5)no4)CCNC(=O)CC3)CC2)cc1 (stereo not drawn)	7.9µM*
CCCNC(=O)CN1CN(c2ccccc2)C2(CCN(C(=O)Nc3ccc(CC)cc3)CC2)C1=O	-17%
Cc1onc(-c2ccccc2)c1C(=O)N[C@@H]1CCC[C@@H](C(=O)N2CCN(C)CC2)CC(=O)N(C)C1	-17%
O=C(Nc1cccc(-c2nnc3n2CCCC3)c1)C1CCCC1	i
COc1ccc(C(=O)N2CCC(N3C(=O)C(OCC4CC4)C34CCCCC4)CC2)cc1 (stereo not drawn)	i
Cc1cc(C)n(CC2(CNC(=O)c3cc(S(N)(=O)=O)ccc3F)CC2)n1	0%
CS(=O)(=O)N1CCN2C(=O)N(Cc3ccc(F)cc3)C[C@H]2C1	-5%[44.1 µM]
CCOCC(=O)N1CCn2nc(Cc3ccccc3)cc2C1	4%
CCCNC(=O)C1COC2(CCN(C(=O)c3cccc(C)c3)CC2)N1C(=O)c1ccc(OC)cc1 (stereo not drawn)	-9%
Cc1ccsc1C(=O)N1CCCCCC1c1nnc(-c2ccccc2)o1 (stereo not drawn)	i
NC(=O)c1cc[nH]c1C1CCCN(S(=O)(=O)c2ccc3c(c2)OCCO3)C1 (stereo not drawn)	2%
O=C1Nc2c(c(=O)[nH]c(=O)n2-c2ccc(F)cc2)C1(NS(=O)(=O)c1ccc(Cl)cc1)C(F)(F)F (stereo not drawn)	37%
Cc1ccc(Nc2nc(C)c(NC(=O)c3ccc(C)cc3)c(Nc3ccc(C)cc3)n2)cc1	8.9µM*
SMILES	Pf Dd2 growth
CCOC(=O)C1CCCN(S(=O)(=O)c2ccc3c(c2)oc(=O)n3C)C1 (stereo not drawn)	-2%
O=C(O)COCC(=O)N[C@H]1CCN2C(=O)c3cc(-c4ccc(F)cc4F)ccc3NC(=O)[C@H]12	-7%
COc1ccccc1C(=O)NCCC1CCN(C(=O)Nc2ccccc2C)CC1	-3%
CCC1Oc2ccc(NC(=O)c3ccccc3F)cc2CN(Cc2ccccc2F)C1=O (stereo not drawn)	5.6µM*
CC(C)CN(CC1CN(C(=O)c2cccc(Cl)c2)CCO1)C(=O)c1cccc2ccccc12 (stereo not drawn)	i
CCN(CC)Cc1ccc2c(c1)CN(C(=O)c1cccc(F)c1)CCO2	6.3µM*
CC(C)c1noc(CC2CCN(C(=O)c3ccc(C(C)(C)C)cc3)CC2)n1	7.9µM*
COCC1CN(C2CCC2)CC12CCN(C(=O)c1ccccn1)CC2 (stereo not drawn)	11%
O=C1NC2(CCN(CC3CC3)CC2)COc2ccccc21	-22%[44.1 µM]
COC[C@@H]1CN(C(=O)c2ccc(OC)nc2)C[C@H]1c1ccccn1	5%
CCN(CC)Cc1cnc2c(C(=O)N3CCCCC3CCO)cnn2c1 (stereo not drawn)	-17%
CC(C)Cc1cc(C(=O)N2CCC(n3cc(-c4ccccn4)nn3)CC2)on1	-21%
CC(C)CN[C@H]1[C@H](O)[C@@H](N2CCC(Cc3ccccc3)CC2)[C@@H]2OC[C@H]1O2	4µM*
Cc1noc(C)c1CC(=O)N1CCC[C@H](n2c(=O)n(C)c3cccnc32)C1	i
CNC(=O)[C@@H]1CN(C(=O)c2cc(C3CC3)[nH]n2)C[C@H]1c1n[nH]c(C)n1	i
O=C(C1CCOC1)N1CCC(C(=O)O)(n2ccc(-c3ccco3)n2)CC1 (stereo not drawn)	4%
CN(C)[C@@H]1CN(C(=O)c2ccc(F)cc2Cl)C[C@H]1CO	2%
CCc1noc(CN2CCOc3c(O)cc(-c4ccccc4C)cc3C2)n1	i
